Here are results for 8 compounds from PubChem BioAssay.

The source made the active and inactive calls.

In assay [1] the test system is wheat germ agglutinin (Triticum aestivum), Alexa647-labelled. Put plainly: wheat germ agglutinin binders on compound microarrays, profiling panel, artefact control for SMM control-protein annotation, biochemical, small-molecule microarray, 635/667 nm fluorescence (AID 1140).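 Note: score merges 667 nm feature emission with signal to noise over triplicate slides.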 The note with it: WGA-A647 binding, 635 nm fluorescence, higher = more signal.
Assay [2] addresses Luciferin 4-monooxygenase (Photinus pyralis) (UniProt P08659). Kind of assay: firefly luciferase enzyme inhibitors, primary screen, biochemical, luminescence, purified enzyme, 2006 set (AID 1141).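 Note: cell-free assay with purified firefly luciferase at 100 ng per well in PBS; test concentration not given here.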 The following applies: SteadyGlo luminescence, 30 min, higher = more signal, called active from +8 up or from −8 down.
Assay [3] concerns Wnt5a (protein binding on small-molecule microarray). Kind of assay: Wnt5a binders on small-molecule microarray, primary screen, biophysical, 635/667 nm fluorescence (AID 1142).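 Note: fluorescence read at 667 nm with signal to noise per printed feature.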 The note with it: 635 nm fluorescence, higher = more signal.
Assay [4] can be described thus: cell viability in Huh7 cells, primary screen, cytotoxicity control for HCV replication inhibitor project, CellTiter-Glo luminescence, basal, 48 h (AID 1143).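 Note: Huh7 hepatoma cells carrying a hepatitis C replication reporter with no stimulus; test concentration not given here.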 The note with it: Huh7 HCV replicon, higher = more signal, called active from +8 up or from −8 down. (In general: In ATP-based viability assays light output follows the ATP content of the culture.)
Assay [5] in a line: CREB reporter modulators without forskolin, primary screen, cell-based, PC12, CRE-LacZ reporter, unstimulated (AID 1145). The following applies: no forskolin, luminescence, 4.5 h, higher = more signal, called active from +8 up or from −8 down.
Assay [6] can be described thus: CREB reporter modulators under forskolin, primary screen, cell-based, PC12, CRE-LacZ reporter, forskolin-stimulated (AID 1146).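 Note: PC12 cells with 6xCRE LacZ reporter stimulated by forskolin 10 µM; beta-galactosidase reporter signal reflecting CREB driven transcription.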 The following applies: luminescence, 4.5 h, higher = more signal, called active from +8 up or from −8 down.
Assay [7] concerns the target Streptavidin (Streptomyces avidinii) (UniProt P22629). Put plainly: streptavidin binders on small-molecule microarray, primary screen, artefact control for SMM compound annotation, biophysical, 635/667 nm fluorescence (AID 1147).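 Note: signal reflects streptavidin binding to arrayed compounds as a control protein.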 The following applies: streptavidin binding, higher = more signal.
A short description of assay [8]: small-molecule binders of probe aInhba, primary screen, biochemical, small-molecule microarray, 635/667 nm fluorescence (AID 1148).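 Note: score merges 667nm spot fluorescence with signal-to-noise for antibody binding to printed compounds.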 The following applies: higher = more signal.
Assay [9] addresses Torsin-1A (Homo sapiens) (UniProt O14656). Put plainly: torsin A binders from cell lysate, primary screen, small-molecule microarray, wild-type, 635/667 nm (AID 1149). The following applies: COS7 hTOR1A-WT lysate, 635 nm fluorescence, higher = more signal.
Assay [10] has the same target. Put plainly: small-molecule binders of mutant TOR1A in lysate, primary screen, cell lysate, small-molecule microarray, COS7 lysate, 635/667 nm fluorescence (AID 1150).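 Note: score pools 667 nm emission and signal to noise measuring lysate protein binding.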 The following applies: COS7 hTOR1A mutant lysate, 635 nm fluorescence, higher = more signal.
Assay [11] relates to Sonic hedgehog protein (Shh). Kind of assay: small-molecule binders of Shh protein, primary screen, biochemical, small-molecule microarray, 635/667 nm fluorescence (AID 1151).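 Note: Shh protein binding to compounds spotted on small-molecule microarray slides; score combines spot fluorescence intensity with signal-to-noise across triplicate slides.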 The note with it: small-molecule microarray binding, 635 nm fluorescence; higher = more signal.
Assay [12] is described as follows: E. coli DRC41 culture turbidity changes, primary screen, E. coli filamentation inducer project, strain DRC41, OD650, 48 h (AID 1152).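 Note: E. coli MC1000 strain DRC41 lacking acrAB efflux pump and sulA.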 The note with it: E. coli DRC41 (acrAB sulA), higher = more signal, called active from +8 up or from −8 down.
Assay [13] can be described thus: small-molecule binders of probe aLefty1, primary screen, biochemical, small-molecule microarray, 635/667 nm fluorescence (AID 1153).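 Note: score merges spot fluorescence with signal-to-noise ratio from the scanned slide images.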 The following applies: higher = more signal.
A short description of assay [14]: PSAC antagonists in infected red cells, primary screen, cell-based, P. falciparum Indochina, OD700, 1 h (AID 1154). The following applies: P. falciparum Indochina infected RBC osmotic lysis, higher = more signal, called active from +8 up or from −8 down.
Assay [15] can be described thus: PSAC antagonists in infected red cells, primary screen, cell-based, P. falciparum Indochina, OD700, 2 h (AID 1155).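 Note: lysis reports solute entry through the parasite surface anion channel PSAC; channel blockers reduce lysis of infected cells.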 The following applies: P. falciparum Indochina infected erythrocytes, osmotic lysis OD700; higher = more signal, called active from +8 up or from −8 down.
A short description of assay [16]: osmotic lysis modulators in infected erythrocytes, primary screen, PSAC antagonist project, cell-based, P. falciparum Indochina, OD700, 3 h (AID 1156). The note with it: higher = more signal, called active from +8 up or from −8 down.
Assay [17] in a line: PSAC antagonists in infected red cells, primary screen, cell-based, P. falciparum Indochina, OD700, 18 h (AID 1157). The following applies: P. falciparum Indochina infected erythrocytes, osmotic lysis OD700, 18 h; higher = more signal, called active from +8 up or from −8 down.
The nature of assay [18]: modulators of S6 phosphorylation in cells, primary screen, cell-based, A549, cytoblot, luminescence, serum-stimulated (AID 1158).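 Note: serum-stimulated A549 lung adenocarcinoma cells; signal is phosphorylated S6 detected by cytoblot immunostaining with HRP secondary.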 The note with it: A549 phospho-S6 cytoblot, 5 h, higher = more signal.
In assay [19] the target is NADPH oxidase 2 (Homo sapiens) (UniProt P04839). Put plainly: NOX2-dependent H2O2 signal modulators, primary screen, NOX inhibitor project, cell-based, HEK293-NOX2, PMA-stimulated, Amplex Red fluorescence (AID 1159). Note: test concentration not given here. The note with it: 45 min, higher = more signal, called active from +8 up or from −8 down.
NADPH oxidase 2 (Homo sapiens), sequence (P04839 whole entry, looked up): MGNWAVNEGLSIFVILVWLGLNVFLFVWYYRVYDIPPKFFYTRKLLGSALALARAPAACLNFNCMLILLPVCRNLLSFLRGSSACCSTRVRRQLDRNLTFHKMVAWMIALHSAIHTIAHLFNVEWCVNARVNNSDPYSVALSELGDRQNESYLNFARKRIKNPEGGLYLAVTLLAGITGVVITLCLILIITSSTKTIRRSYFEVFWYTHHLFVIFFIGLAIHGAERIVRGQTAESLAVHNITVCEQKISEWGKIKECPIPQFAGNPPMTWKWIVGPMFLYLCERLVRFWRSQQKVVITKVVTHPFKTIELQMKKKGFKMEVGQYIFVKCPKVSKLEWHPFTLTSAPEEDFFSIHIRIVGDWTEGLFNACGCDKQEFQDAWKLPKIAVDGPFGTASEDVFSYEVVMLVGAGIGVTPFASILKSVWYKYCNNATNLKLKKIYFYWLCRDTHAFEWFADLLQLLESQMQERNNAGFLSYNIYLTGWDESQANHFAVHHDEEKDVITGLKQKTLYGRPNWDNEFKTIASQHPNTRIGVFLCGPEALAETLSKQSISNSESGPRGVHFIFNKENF
For assay [20], the target named is NADPH oxidase 4 (Homo sapiens) (UniProt Q9NPH5). Kind of assay: NOX4-dependent H2O2 signal modulators, primary screen, NOX inhibitor project, cell-based, HEK293-NOX4, tetracycline-induced, Amplex Red fluorescence (AID 1160). The note with it: 45 min, higher = more signal, called active from +8 up or from −8 down.
NADPH oxidase 4 (Homo sapiens), sequence (Q9NPH5 whole entry, looked up): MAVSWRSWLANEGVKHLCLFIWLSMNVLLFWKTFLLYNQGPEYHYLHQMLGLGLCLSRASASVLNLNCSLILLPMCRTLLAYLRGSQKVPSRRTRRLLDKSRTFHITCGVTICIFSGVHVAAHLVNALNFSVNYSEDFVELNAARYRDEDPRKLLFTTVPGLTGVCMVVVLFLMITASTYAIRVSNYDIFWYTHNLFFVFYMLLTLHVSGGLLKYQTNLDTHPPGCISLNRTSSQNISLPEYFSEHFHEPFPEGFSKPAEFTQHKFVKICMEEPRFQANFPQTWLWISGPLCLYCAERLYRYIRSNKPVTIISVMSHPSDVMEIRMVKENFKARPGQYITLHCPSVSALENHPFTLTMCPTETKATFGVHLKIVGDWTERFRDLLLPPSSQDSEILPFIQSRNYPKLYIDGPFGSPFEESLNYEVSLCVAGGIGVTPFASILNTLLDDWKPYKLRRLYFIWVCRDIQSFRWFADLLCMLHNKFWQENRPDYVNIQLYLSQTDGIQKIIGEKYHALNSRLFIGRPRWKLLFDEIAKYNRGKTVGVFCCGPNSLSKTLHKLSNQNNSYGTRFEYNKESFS

Luciferin 4-monooxygenase (Photinus pyralis), sequence (P08659 whole entry, looked up): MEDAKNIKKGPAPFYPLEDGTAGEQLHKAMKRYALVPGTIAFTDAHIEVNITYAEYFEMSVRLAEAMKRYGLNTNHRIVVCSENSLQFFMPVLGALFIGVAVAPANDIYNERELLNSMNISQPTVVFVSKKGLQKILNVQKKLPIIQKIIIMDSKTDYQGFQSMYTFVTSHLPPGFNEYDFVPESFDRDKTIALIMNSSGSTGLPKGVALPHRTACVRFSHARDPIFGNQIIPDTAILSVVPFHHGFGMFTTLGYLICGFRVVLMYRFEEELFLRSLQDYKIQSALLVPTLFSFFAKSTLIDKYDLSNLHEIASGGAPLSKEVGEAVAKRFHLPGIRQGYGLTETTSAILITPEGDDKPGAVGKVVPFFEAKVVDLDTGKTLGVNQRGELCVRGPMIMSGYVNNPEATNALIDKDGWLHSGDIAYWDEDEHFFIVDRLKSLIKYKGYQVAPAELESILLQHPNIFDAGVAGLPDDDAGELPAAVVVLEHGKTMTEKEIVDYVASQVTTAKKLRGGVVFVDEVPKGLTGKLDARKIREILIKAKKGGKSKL
Torsin-1A (Homo sapiens), sequence (O14656 whole entry, looked up): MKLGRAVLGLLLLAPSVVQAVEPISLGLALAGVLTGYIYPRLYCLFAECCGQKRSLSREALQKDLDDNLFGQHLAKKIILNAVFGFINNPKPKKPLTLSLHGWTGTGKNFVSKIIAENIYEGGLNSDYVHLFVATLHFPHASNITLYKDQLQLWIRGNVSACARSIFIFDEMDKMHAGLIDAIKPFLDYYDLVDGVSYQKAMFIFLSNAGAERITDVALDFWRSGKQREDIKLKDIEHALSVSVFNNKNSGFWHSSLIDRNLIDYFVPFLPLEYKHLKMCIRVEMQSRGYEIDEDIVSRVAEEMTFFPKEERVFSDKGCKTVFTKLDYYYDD
Streptavidin (Streptomyces avidinii), sequence (P22629 whole entry, looked up): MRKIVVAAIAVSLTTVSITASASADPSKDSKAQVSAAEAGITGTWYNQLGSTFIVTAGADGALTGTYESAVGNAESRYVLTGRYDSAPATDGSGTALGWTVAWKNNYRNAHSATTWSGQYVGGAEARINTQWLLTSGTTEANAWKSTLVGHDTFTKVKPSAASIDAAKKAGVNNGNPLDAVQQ

Turning to `O=C(O)[C@H]1C[C@H]2C(=O)N[C@@H](Cc3ccccc3)C(=O)N2[C@H]1c1ccc(O)cc1`, the composite z-score in [1] is 0.302; in assay [3] it was 0.0525; in [7], -0.0681; in assay [8], 0.0228; with Torsin-1A (Homo sapiens) [9], 0.563; with Torsin-1A (Homo sapiens) [10] it was 0.458. The composite z-score is 1.24 in assay [11] and -0.0162 in assay [13]. The z-score in [2] is -1.3 (inactive); in [4], -0.423 (inactive); in assay [5] it was 0.826 (inactive); in [6] it was -0.83 (inactive); in assay [12], 0.763 (inactive); in assay [14], 2.03 (inactive). Further, the z-score in [15] was -0.0251 (inactive); in assay [16] it was -7.14 (inactive); in assay [17] it was -0.139 (inactive); in assay [18] it was 0.432; in assay [19] it was 1.53 (inactive); in assay [20], 1.42 (inactive).

For the compound `C=C(COC)C(=O)CC[C@H](OC(=O)c1ccccc1-c1ccccc1C(=O)O)c1ccccc1OCCO`, the composite z-score in assay [1] was -0.179; in assay [3], 0.032; in [7] it was 0.0456; in assay [8], -0.0021; with Torsin-1A (Homo sapiens) [9] it was 0.241; with Torsin-1A (Homo sapiens) [10], -0.063. Further, the figures for the composite z-score in [11] and in assay [13] were 1.2 and -0.196, respectively. In addition, the z-score is -3.05 (inactive) in assay [2]; -0.828 (inactive) in assay [4]; 0.844 (inactive) in assay [5]; 0.122 (inactive) in [6]; 0.832 (inactive) in assay [12]; 4.88 (inactive) in assay [14]. Also, the z-score in [15] was 0.673 (inactive); in assay [16], 2.51 (inactive); in assay [17] it was 0.65 (inactive); in assay [18], -0.541; in assay [19], 2.1 (inactive); in [20], 0.0678 (inactive).

For the compound `C=CCNC(=O)[C@H]1[C@@H]2C(=O)O[C@@H](c3ccccc3)[C@@H](c3ccccc3)N2[C@@H](c2ccc(OCCO)cc2)[C@]12C(=O)Nc1ccc(C#CCCO)cc12`, the composite z-score was 1.06 in [1]; -0.09 in [3]; -0.0494 in assay [7]; -0.0639 in assay [8]; 0.234 with Torsin-1A (Homo sapiens) [9]; 0.21 in the assay with Torsin-1A (Homo sapiens) [10]. Further, the composite z-score in assay [11] amounted to 1.06; in assay [13], 0.0793. The z-score is -0.969 (inactive) in [2]; -2.34 (inactive) in assay [4]; 0.0384 (inactive) in assay [5]; 0.8 (inactive) in assay [6]; 2.32 (inactive) in assay [12]; 4.5 (inactive) in assay [14]. Moreover, the z-score in assay [15] was -0.407 (inactive); in [16], -0.144 (inactive); in assay [17] it was -2.03 (inactive); in assay [18] it was 2.16; in assay [19], 2.4 (inactive); in assay [20], 1.18 (inactive).

Regarding `CCCCCN1CC=CC23O[C@@H]4/C=C\CCC(C)OC(=O)C4[C@H]2C(=O)N(CCO)[C@@H]3C1=O` (stereo not given in full), the composite z-score was -0.564 in [1]; -0.376 in [3]; -0.877 in [7]; -0.233 in assay [8]; 0.615 in the assay with Torsin-1A (Homo sapiens) [9]; 0.816 with Torsin-1A (Homo sapiens) [10]. The composite z-score in assay [11] was -0.542; in assay [13], -0.147. Also, the z-score was -0.967 (inactive) in [2]; -0.989 (inactive) in assay [4]; 1.02 (inactive) in assay [5]; -1.06 (inactive) in [6]; 2.08 (inactive) in assay [12]; 2.04 (inactive) in [14]. For the same compound, the z-score in assay [15] is 0.402 (inactive); in assay [16] it was 0.944 (inactive); in assay [17], 0.0613 (inactive); in [18], 0.0564; in assay [19], 1.88 (inactive); in [20] it was -0.354 (inactive).

Consider `C=CC[C@@]1(C(=O)NCc2ccccc2)N=C(c2ccc(OCCCO)cc2)O[C@@H]1c1ccccc1`, for which the composite z-score came out at 0.539 in assay [1]; 0.102 in assay [3]; 0.344 in assay [7]; 0.0582 in assay [8]; 0.161 with Torsin-1A (Homo sapiens) [9]; 0.551 with Torsin-1A (Homo sapiens) [10]. The results for the composite z-score in assay [11] and in assay [13] were -0.435 and 0.399, respectively. For the same compound, the z-score was -1.05 (inactive) in assay [2]; -4.6 (inactive) in assay [4]; -0.16 (inactive) in assay [5]; -1.56 (inactive) in assay [6]; 2.48 (inactive) in assay [12]; 24.4 (active) in assay [14]. In addition, the z-score in [15] is 11.3 (active); in assay [16] it was 2.34 (inactive); in assay [17], 0.546 (inactive); in assay [18], 1.46; in assay [19] it was -0.189 (inactive); in [20] it was 0.956 (inactive).

Take `C=C1C=C(Br)C2(OCCCO2)[C@H]2OC12` (stereo not given in full): the composite z-score is -0.903 in [1]; -0.093 in assay [3]; 0.61 in assay [7]; -0.128 in assay [8]; 0.639 in the assay with Torsin-1A (Homo sapiens) [9]; 0.495 in the assay with Torsin-1A (Homo sapiens) [10]. Also, the composite z-score in assay [11] was 0.411; in assay [13], -0.147. Besides, the z-score is -0.914 (inactive) in assay [2]; 0.15 (inactive) in assay [4]; 0.199 (inactive) in [5]; 0.676 (inactive) in assay [6]; 0.659 (inactive) in [12]; -0.14 (inactive) in assay [14]. In addition, the z-score is 0.146 (inactive) in assay [15]; -0.334 (inactive) in assay [16]; -0.12 (inactive) in [17]; -0.281 in assay [18]; 0.868 (inactive) in assay [19]; 0.0158 (inactive) in [20].

In the case of `C[N+](C)(C)CCCC[C@@H]1NC(=O)[C@H]2C[C@@H](C(=O)NCCCCCN)[C@@H](c3cccc(OCCO)c3)N2C1=O`, the composite z-score was 1.1 in assay [1]; 0.165 in assay [3]; 1.04 in [7]; 0.147 in assay [8]; 0.918 with Torsin-1A (Homo sapiens) [9]; 1.7 with Torsin-1A (Homo sapiens) [10]. Moreover, the composite z-score is -0.197 in assay [11] and 0.857 in assay [13]. In addition, the z-score in assay [2] is -0.714 (inactive); in assay [4], -1.18 (inactive); in [5] it was 0.0124 (inactive); in [6], -1 (inactive); in assay [12], 2.36 (inactive); in assay [14], 1.76 (inactive). Besides, the z-score in assay [15] is 0.858 (inactive); in [16], -1.26 (inactive); in assay [17], 0.57 (inactive); in [18], -0.0325; in assay [19], 1.03 (inactive); in [20], -0.833 (inactive).

For `C=CC[C@@H](OC(=O)Nc1ccc(SC)cc1)c1ccc(OCCO)cc1`, the composite z-score in assay [1] is -0.666; in [3], -0.248; in [7], -0.761; in assay [8], -0.202; in the assay with Torsin-1A (Homo sapiens) [9], 1.76; in the assay with Torsin-1A (Homo sapiens) [10], 0.972. Besides, the composite z-score in assay [11] was 0.43; in assay [13] it was 0.197. Moreover, the z-score in assay [2] is -3.91 (inactive); in assay [4], -0.89 (inactive); in assay [5] it was 14.4 (active); in assay [6], -0.595 (inactive); in [12], -0.0217 (inactive); in assay [14], 27.1 (active). Besides, the z-score in assay [15] is 18.6 (active); in assay [16] it was 0.616 (inactive); in [17], -0.016 (inactive); in assay [18], -0.506; in assay [19], -2.02 (inactive); in [20], -0.346 (inactive).
